Compounds without any hit were thinned out: in the full panel of roughly 83,000, 20% have a hit.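 Cell lines were cultured in 96-well plates, exposed to a single compound concentration, and assessed for percent growth 48 hours later.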 Values without a mark were called inactive. Calls of active or inactive are those of the source. How the source made its calls: active means growth percent below 10; inactive means the rest.

Test in all cases: NCI-60 one-dose screen, 48 h (100 = growth as untreated, 0 = no growth, -100 = all killed)
In one assay the test system is NCI-H23 lung. Conditions: 10 µM unless noted.
The test system of a further assay is NCI-H226 lung. The note with it: 10 µM unless noted.
A further assay concerns NCI-H322M lung. The note with it: 10 µM unless noted.
The next assay has as its system HOP-62 NSCLC. The note with it: 10 µM unless noted.
The next assay has as its system NCI-H460 lung. The note with it: 10 µM unless noted.
The next assay concerns HOP-92 NSCLC. Conditions: 10 µM unless noted.
Another assay has as its system NCI-H522 lung. The note with it: 10 µM unless noted.
The next assay has as its system A549/ATCC NSCLC. The note with it: 10 µM unless noted.
A further assay relates to 786-0 renal. The note with it: 10 µM unless noted.
Another assay deals with COLO 205 colon. Conditions: 10 µM unless noted.
The test system of another assay is DU-145 prostate. The note with it: 10 µM unless noted.
For the next assay, the system named is K-562 leukemia. The note with it: 10 µM unless noted.
In a further assay the test system is MALME-3M melanoma. The note with it: 10 µM unless noted.
The next assay has as its system MDA-MB-231 breast. Conditions: 10 µM unless noted.
The subject of a further assay is RXF 393 renal. The note with it: 10 µM unless noted.
The next assay relates to SF-268 CNS. Conditions: 10 µM unless noted.
A further assay has as its system SF-295 CNS. The note with it: 10 µM unless noted.
The subject of a further assay is SF-539 CNS. The note with it: 10 µM unless noted.
Another assay deals with M14 melanoma. The note with it: 10 µM unless noted.
A further assay has as its system UACC-257 melanoma. Conditions: 10 µM.

On to `CC[C@@](C)(NC(=O)C(C)(C)NC(=O)[C@@H](NC(=O)[C@@H]1CCCN1C(=O)C(C)(C)NC(=O)[C@H](CC(C)C)NC(=O)CNC(=O)C(C)(C)NC(=O)[C@@H](NC(=O)C(C)(C)NC(=O)[C@H](CCC(N)=O)NC(=O)[C@H](C)NC(=O)C(C)(C)NC(=O)[C@H](C)NC(=O)C(C)(C)NC(=O)[C@@H]1CCCN1C(=O)C(C)(C)NC(C)=O)C(C)C)C(C)C)C(=O)N[C@@H](CCC(N)=O)C(=O)N[C@@H](CCC(N)=O)C(=O)N[C@H](CO)Cc1ccccc1`, for which the growth in the assay with NCI-H23 lung was 14.9% [4.25 µM]; with NCI-H226 lung it was 61.3% [4.25 µM]; in the assay with NCI-H322M lung, 58.4% [4.25 µM]; in the assay with HOP-62 NSCLC it was 51.9% [4.25 µM]; with NCI-H460 lung, 39.4% [4.25 µM]; in the assay with HOP-92 NSCLC, -13.3% [4.25 µM] (active). In addition, the growth was -1.04% [4.25 µM] (active) in the assay on NCI-H522 lung; 50.1% [4.25 µM] in the assay on A549/ATCC NSCLC; 77.2% [4.25 µM] in the assay with 786-0 renal; -12.5% [4.25 µM] (active) in the assay on COLO 205 colon; 30.9% [4.25 µM] with DU-145 prostate; 29.1% [4.25 µM] in the assay with K-562 leukemia. The growth in the assay with MALME-3M melanoma was -21.3% [4.25 µM] (active); with MDA-MB-231 breast, 32.4% [4.25 µM]; in the assay with RXF 393 renal, 29.1% [4.25 µM]; with SF-268 CNS it was 31.6% [4.25 µM]; in the assay with SF-295 CNS it was 86.6% [4.25 µM]; in the assay on SF-539 CNS it was 28.7% [4.25 µM]. In addition, the growth with M14 melanoma is 65.9% [4.25 µM].

For `Cc1ccc(C2CC(c3ccc(Nc4nc(NCCO)nc(Nc5ccc(Cl)cc5)n4)cc3)=Nc3c(N)nc(N)nc3N2)cc1` (configuration not stated), the growth in the assay on NCI-H23 lung was -81.8% (active); with NCI-H226 lung, 49.7%; in the assay on NCI-H322M lung it was -89.8% (active); with HOP-62 NSCLC, -86.4% (active); in the assay with NCI-H460 lung it was -84.8% (active); in the assay on HOP-92 NSCLC it was 53.4%. Moreover, the growth in the assay with NCI-H522 lung was -69.4% (active); in the assay with A549/ATCC NSCLC it was 57.9%; with 786-0 renal it was -91.9% (active); in the assay on COLO 205 colon it was 29.9%; in the assay on DU-145 prostate, -90.7% (active); with K-562 leukemia, -53.5% (active). Further, the growth with MALME-3M melanoma is 95.6%; with MDA-MB-231 breast, -74.3% (active); in the assay with SF-268 CNS, -46.7% (active); with SF-295 CNS, 28.9%; in the assay with SF-539 CNS, -20.3% (active); with UACC-257 melanoma it was 113%. Besides, the growth in the assay with M14 melanoma was 2.15% (active).

With `O=S(=O)(Nc1ccc(-n2cnc3cc(-c4ccc(O)cc4)ccc32)cc1)C1CC1`, the growth was 101% in the assay on NCI-H23 lung; 96.2% in the assay on NCI-H226 lung; 90.9% in the assay with NCI-H322M lung; 86.8% with HOP-62 NSCLC; 88.7% in the assay with NCI-H460 lung; 115% in the assay with HOP-92 NSCLC. Also, the growth in the assay on NCI-H522 lung is 73.7%; in the assay on A549/ATCC NSCLC, 82.2%; in the assay with 786-0 renal, 86.6%; in the assay with COLO 205 colon, 123%; in the assay with DU-145 prostate, 95.3%; in the assay on K-562 leukemia, 59.8%. For the same compound, the growth with MALME-3M melanoma is 98.5%; with MDA-MB-231 breast it was 84.3%; in the assay with SF-268 CNS, 83.3%; with SF-295 CNS it was 90.1%; in the assay with SF-539 CNS, 71.8%; with UACC-257 melanoma, 98.2%. The growth in the assay with M14 melanoma is 96.6%.

In the case of `C/C(=C(/c1ccc(O)cc1)c1ccc(OCCN2CCCC2)cc1)c1ccc(Cl)cc1`, the growth in the assay on NCI-H23 lung was 46.8%; in the assay with NCI-H226 lung, 72.3%; in the assay with NCI-H322M lung, 53.8%; with HOP-62 NSCLC it was 63.1%; in the assay with NCI-H460 lung, -1.6% (active); in the assay on HOP-92 NSCLC, 50.3%. For the same compound, the growth in the assay on NCI-H522 lung is 61.1%; in the assay with A549/ATCC NSCLC it was 47.6%; in the assay with 786-0 renal, 45.7%; with COLO 205 colon, -86.6% (active); in the assay on DU-145 prostate it was 65.1%; in the assay on MALME-3M melanoma, -39.9% (active). Also, the growth with MDA-MB-231 breast was 40.9%; in the assay with RXF 393 renal, 3.89% (active); with SF-268 CNS, 60.9%; with SF-295 CNS, 67.8%; with SF-539 CNS it was 0.146% (active); in the assay with UACC-257 melanoma, -77.6% (active). In addition, the growth in the assay with M14 melanoma is -64.7% (active).

Take `CCOC(=O)c1c(Nc2ccccc2)nn2c(-c3ccc(OC)c(OC)c3)ccnc12`: the growth in the assay on NCI-H23 lung is 70.8%; with NCI-H226 lung it was 54.9%; in the assay on NCI-H322M lung, 92.5%; in the assay on HOP-62 NSCLC it was 72.7%; in the assay on NCI-H460 lung it was 47.9%; in the assay with HOP-92 NSCLC, 5.27% (active). The growth in the assay on NCI-H522 lung is 69.3%; in the assay with A549/ATCC NSCLC, 52.6%; with 786-0 renal, 37.6%; in the assay with COLO 205 colon, 55.7%; in the assay on DU-145 prostate, 74.2%; in the assay with K-562 leukemia it was 19.8%. Besides, the growth in the assay with MALME-3M melanoma is 76.2%; with MDA-MB-231 breast, 34.9%; in the assay with SF-268 CNS it was 68.1%; with SF-295 CNS, 49%; with SF-539 CNS it was 60.2%; in the assay with UACC-257 melanoma, 95.2%. For the same compound, the growth with M14 melanoma was 53.6%.

Turning to `C=C1C(=O)O[C@@H]2C[C@@H](C)CCC(=O)[C@](C)(OC(C)=O)C[C@H](OC(=O)/C(C)=C\C)[C@@H]12`, the growth with NCI-H23 lung is 70.6%; in the assay with NCI-H226 lung, 104%; in the assay on NCI-H322M lung it was 102%; in the assay with HOP-62 NSCLC it was 105%; in the assay on NCI-H460 lung it was 97.3%; with HOP-92 NSCLC, 80%. In addition, the growth was 11.8% in the assay on NCI-H522 lung; 87.7% in the assay on A549/ATCC NSCLC; 90.8% with 786-0 renal; 28.6% with COLO 205 colon; 37.2% with DU-145 prostate; 85.5% in the assay with MALME-3M melanoma. For the same compound, the growth with MDA-MB-231 breast was 50.4%; in the assay on RXF 393 renal it was 51.3%; in the assay on SF-268 CNS it was 96.1%; with SF-295 CNS, 97.5%; in the assay with SF-539 CNS it was 72.3%; in the assay on UACC-257 melanoma, 73.4%. Also, the growth with M14 melanoma is 82.4%.

`C=CCn1c(SCC(=O)Nc2cccc(C(=O)/C=C/c3ccc(Cl)cc3)c2)nc2ccccc2c1=O`: the growth was 92.3% in the assay on NCI-H23 lung; 102% in the assay with NCI-H226 lung; 95.6% in the assay with NCI-H322M lung; 113% in the assay on HOP-62 NSCLC; 95.4% in the assay on NCI-H460 lung; 88.7% in the assay on HOP-92 NSCLC. The growth with NCI-H522 lung is 81.8%; with A549/ATCC NSCLC, 85.7%; in the assay with 786-0 renal it was 98.2%; in the assay with COLO 205 colon, 112%; with DU-145 prostate, 95.1%; with MALME-3M melanoma, 95.6%. Moreover, the growth in the assay on MDA-MB-231 breast was 81.3%; in the assay on RXF 393 renal, 87%; in the assay on SF-268 CNS, 87.3%; with SF-295 CNS, 94.7%; in the assay on SF-539 CNS, 85.9%; with UACC-257 melanoma, 102%. Besides, the growth in the assay on M14 melanoma is 87.8%.

For the compound `COC(=O)c1nc(-c2ccc(C)cc2)oc1S(=O)(=O)N1CCN(c2oc(-c3ccccc3)nc2C#N)CC1`, the growth with NCI-H23 lung was 102%; in the assay with NCI-H226 lung, 101%; in the assay on NCI-H322M lung, 103%; in the assay on HOP-62 NSCLC, 112%; in the assay with NCI-H460 lung, 103%; in the assay on HOP-92 NSCLC, 106%. Moreover, the growth in the assay on NCI-H522 lung is 92.2%; in the assay on A549/ATCC NSCLC, 102%; in the assay with 786-0 renal, 102%; in the assay with COLO 205 colon it was 107%; in the assay on DU-145 prostate, 104%; in the assay with MALME-3M melanoma it was 98.6%. Further, the growth is 102% with MDA-MB-231 breast; 109% with RXF 393 renal; 98% with SF-268 CNS; 103% in the assay with SF-295 CNS; 98.6% with SF-539 CNS; 111% in the assay on UACC-257 melanoma. The growth with M14 melanoma was 74%.

Source of the values: PubChem BioAssay (NCI).
